Measurements published in PubChem BioAssay (Tox21).
Inconclusive results are not listed. Active and inactive are the calls of the source. Unless noted, calls follow the shape of the dose curve; as a rule, active = well fitted curve in the direction sought with a large enough effect in the repeat runs; inconclusive = weak or mixed curves; inactive = no such curve, though single readings can be large; an effect the other way counts as inactive or inconclusive.

Key:
[1] = qHTS assay to identify small molecule agonists of the peroxisome proliferator-activated receptor delta (PPARd) signaling pathway - cell viability counter screen (AID 743211); also: nearly all actives have a fitted effect of over 55% in size
Procedure, shortened: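 PPARd-bla HEK293H cells (3000/well) were pre-incubated 5 h at 37 C, then exposed to compound for 17 h at 37 C. After 2 h with LiveBLAzer substrate, CellTiter-Glo was added to the same wells; luminescence read after 30 min at room temperature.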

[2] = qHTS assay to identify small molecule antagonists of the peroxisome proliferator-activated receptor delta (PPARd) signaling pathway - cell viability counter screen (AID 743213); also: nearly all actives have a fitted effect of over 50% in size
Procedure, shortened: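 Viability counter-screen, qHTS format: PPARd-bla HEK293H, L165041 300 nM final, 17 h compound exposure at 37 C, CellTiter-Glo luminescence after 30 min RT.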

[3] = qHTS assay to identify small molecule agonists of the farnesoid-X-receptor (FXR) signaling pathway - cell viability counter screen (AID 743218); also: nearly all actives have a fitted effect of over 45% in size
Procedure, shortened: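 Luminescence from CellTiter-Glo, read after 30 min at RT, reports viability of GeneBLAzer FXR-UAS-bla HEK 293T cells treated 16 h with compounds in the wells used for the beta-lactamase reporter.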

[4] = qHTS assay to identify small molecule antagonists of the farnesoid-X-receptor (FXR) signaling pathway - cell viability counter screen (AID 743221; active = well fitted cell-killing curve with a large enough effect in the repeat runs, not every such curve was filed as active; also: nearly all actives have a fitted effect of over 50% in size)
Procedure, shortened: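 GeneBLAzer FXR-UAS-bla HEK 293T cells, compound plus chenodeoxycholic acid (50 uM final), 16 h at 37 C. CellTiter-Glo added to the same wells after the beta-lactamase read; luminescence read after 30 min at room temperature as viability.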

[5] = target: Vitamin D3 receptor (Homo sapiens) (UniProt P11473); assay: qHTS assay to identify small molecule agonists of the vitamin D receptor (VDR) signaling pathway (AID 743222; calls by dose curve)
Vitamin D3 receptor (Homo sapiens), sequence (P11473 whole entry, looked up): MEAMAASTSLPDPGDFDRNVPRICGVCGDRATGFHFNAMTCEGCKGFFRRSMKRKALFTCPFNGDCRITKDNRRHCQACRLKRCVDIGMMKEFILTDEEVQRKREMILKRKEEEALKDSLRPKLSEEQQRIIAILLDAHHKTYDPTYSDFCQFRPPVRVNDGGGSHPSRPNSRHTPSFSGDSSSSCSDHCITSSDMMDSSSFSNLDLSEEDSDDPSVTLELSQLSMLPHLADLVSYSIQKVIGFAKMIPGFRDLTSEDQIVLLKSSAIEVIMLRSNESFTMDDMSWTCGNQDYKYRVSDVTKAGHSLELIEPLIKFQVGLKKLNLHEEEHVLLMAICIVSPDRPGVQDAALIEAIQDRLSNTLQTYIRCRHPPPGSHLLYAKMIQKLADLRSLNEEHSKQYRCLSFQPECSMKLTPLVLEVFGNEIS
Procedure, shortened: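 Beta-lactamase reporter readout (LiveBLAzer B/G FRET, 2 h RT) in VDR-bla cells after 16 h compound treatment at 37C, 5% CO2; cells pre-incubated 4 h before pin transfer of DMSO solutions.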

[6] = target: Vitamin D3 receptor (Homo sapiens) (UniProt P11473); assay: qHTS assay to identify small molecule antagonists of the vitamin D receptor (VDR) signaling pathway (AID 743223; active = well fitted inhibition curve with a large enough effect in the signal ratio in the repeat runs, not every such curve was filed as active; the % refers to the signal ratio)
Procedure, shortened: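 VDR-bla cells were treated with compound plus 3 nM final 1alpha,25-dihydroxyvitamin D3 for 16 h at 37C. Beta-lactamase reporter read by B/G FRET substrate fluorescence after 2 h at room temperature. qHTS format.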

[7] = qHTS assay to identify small molecule agonists of the vitamin D receptor (VDR) signaling pathway - cell viability counter screen (AID 743224); also: series mostly up to about 63 µM; nearly all actives have a fitted effect of over 50% in size
Procedure, shortened: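 Cytotoxicity counter screen: VDR-bla cells, 16 h compound exposure at 37C, 5% CO2; CellTiter-Glo luminescence, 30 min RT, same wells as bla read.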

[8] = qHTS assay to identify small molecule antagonists of the vitamin D receptor (VDR) signaling pathway - cell viability counter screen (AID 743225); also: nearly all actives have a fitted effect of over 50% in size
Procedure, shortened: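 VDR-UAS-bla HEK 293T cells were plated and incubated 4 h at 37C, then dosed with compound plus 3 nM (final) 1-alpha,25-dihydroxyvitamin D3 for 16 h. After the 2 h beta-lactamase read, viability in the same wells was read as CellTiter-Glo luminescence after 30 min at room temperature.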

[9] = qHTS assay to identify small molecule agonists of the NFkB signaling pathway (AID 1159509; active = well fitted curve in the direction sought with a large enough effect in the signal ratio in the repeat runs, not every such curve was filed as active; the % refers to the signal ratio; also: series mostly up to about 61 µM)
Procedure, shortened: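 Agonist activity was read as beta-lactamase-driven FRET change (460 and 530 nm emission, 405 nm excitation) following 1.5 hr substrate loading at room temperature. Beforehand, ME-180 NFkB-bla reporter cells were treated with compounds for 5 hr at 37 C.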

[10] = qHTS assay to identify small molecule agonists of the NFkB signaling pathway - cell viability counter screen (AID 1159515; calls by dose curve; also: series mostly up to about 61 µM; nearly all actives have a fitted effect of over 55% in size)
Procedure, shortened: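 ME-180 NFkB-bla cells, 2,000/well; overnight attach; compound 5 hr, 37 C/5% CO2; LiveBLAzer substrate 1.5 hr RT; then CellTiter-Glo in same wells, 30 min RT, luminescence read.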

[11] = qHTS assay to identify small molecule agonists of the endoplasmic reticulum stress response signaling pathway (AID 1159516; active = well fitted activation curve with a large enough effect in the signal ratio in the repeat runs, not every such curve was filed as active; the % refers to the signal ratio)
Procedure, shortened: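 HeLa ESRE-bla reporter line; cpd 5 h, 37 C/5% CO2; LiveBLAzer B/G FRET substrate 2 h RT; ex 405, em 460/530 nm.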

[12] = qHTS assay to identify small molecule antagonists of the retinoid-related orphan receptor gamma (ROR-gamma) signaling pathway - cell viability counter screen (AID 1159520); also: nearly all actives have a fitted effect of over 50% in size
Procedure, shortened: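 Tet-on ROR gamma CHO cells (1,000/well) were plated 4 hr, given compounds in DMSO for 2 hr at 37 C, then induced with 1 uM final doxycycline for 16 hr. Viability was read as ATP by CellTiter-Glo luminescence after 30 min.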

[13] = target: Nuclear receptor ROR-gamma (Homo sapiens) (UniProt P51449); assay: qHTS assay to identify small molecule antagonists of the retinoid-related orphan receptor gamma (ROR-gamma) signaling pathway (AID 1159521)
Procedure, shortened: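 Tet-on ROR-gamma CHO cells with ROR response element-luciferase reporter; compounds added 2 hr before 1 uM doxycycline induction, then 16 hr at 37 C. Antagonism scored as decreased ONE-Glo luminescence.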

[14] = qHTS assay to identify small molecule agonists of the AP-1 signaling pathway (AID 1159526; calls by dose curve)
[15] = qHTS assay to identify small molecule agonists of the AP-1 signaling pathway - cell viability counter screen (AID 1159525; calls by dose curve; also: nearly all actives have a fitted effect of over 55% in size)
Procedure, shortened: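 Each titration point was normalised to DMSO and tetra n-octyl ammonium bromide controls. The read was Cell Titer Glo luminescence after 30 min at RT, following 5 h compound exposure of ME-180 AP-1-bla cells at 37 °C.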

[16] = target: Peroxisome proliferator-activated receptor delta (Homo sapiens) (UniProt Q03181); assay: qHTS assay to identify small molecule agonists of the peroxisome proliferator-activated receptor delta (PPARd) signaling pathway (AID 743212; calls by dose curve)
Peroxisome proliferator-activated receptor delta (Homo sapiens), sequence (Q03181 whole entry, looked up): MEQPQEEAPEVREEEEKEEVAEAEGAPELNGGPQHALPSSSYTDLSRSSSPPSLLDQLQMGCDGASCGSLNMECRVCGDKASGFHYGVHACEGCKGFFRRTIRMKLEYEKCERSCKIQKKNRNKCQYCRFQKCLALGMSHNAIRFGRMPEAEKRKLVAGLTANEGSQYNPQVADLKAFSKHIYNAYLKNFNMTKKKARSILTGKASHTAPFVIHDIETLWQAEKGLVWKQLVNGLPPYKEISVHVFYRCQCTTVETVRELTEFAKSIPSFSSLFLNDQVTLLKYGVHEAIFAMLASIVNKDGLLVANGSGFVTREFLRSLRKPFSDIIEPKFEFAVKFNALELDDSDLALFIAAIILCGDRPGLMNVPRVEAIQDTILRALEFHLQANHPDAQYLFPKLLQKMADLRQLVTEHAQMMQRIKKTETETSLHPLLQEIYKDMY
Procedure, shortened: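 Cells expressing a UAS-driven beta-lactamase reporter (PPARd-bla HEK293H) were given test compounds after a 5 h settle and kept at 37 C. Reporter activity was then measured as FRET fluorescence using LiveBLAzer B/G substrate.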

[17] = target: Bile acid receptor (Homo sapiens) (UniProt Q96RI1); assay: qHTS assay to identify small molecule antagonists of the farnesoid-X-receptor (FXR) signaling pathway (AID 743217; active = well fitted inhibition curve with a large enough effect in the signal ratio in the repeat runs, not every such curve was filed as active; the % refers to the signal ratio)
Bile acid receptor (Homo sapiens), sequence (Q96RI1 whole entry, looked up): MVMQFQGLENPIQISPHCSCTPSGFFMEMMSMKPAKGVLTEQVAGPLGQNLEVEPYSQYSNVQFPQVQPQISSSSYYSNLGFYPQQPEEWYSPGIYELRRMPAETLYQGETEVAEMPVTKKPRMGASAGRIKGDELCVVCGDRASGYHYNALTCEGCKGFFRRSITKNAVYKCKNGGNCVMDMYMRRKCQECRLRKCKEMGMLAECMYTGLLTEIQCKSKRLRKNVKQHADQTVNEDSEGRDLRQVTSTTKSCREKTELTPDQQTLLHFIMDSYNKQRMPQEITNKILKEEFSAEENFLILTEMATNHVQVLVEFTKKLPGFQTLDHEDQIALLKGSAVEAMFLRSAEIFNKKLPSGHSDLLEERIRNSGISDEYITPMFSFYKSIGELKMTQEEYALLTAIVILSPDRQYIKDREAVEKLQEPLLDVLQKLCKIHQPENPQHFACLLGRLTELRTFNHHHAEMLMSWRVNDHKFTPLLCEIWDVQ
Procedure, shortened: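 Read-out: beta-lactamase FRET fluorescence (LiveBLAzer B/G substrate, 2 h, room temperature) in GeneBLAzer FXR-UAS-bla HEK 293T cells. Compounds were co-dosed with 50 uM chenodeoxycholic acid (final) and incubated 16 h at 37 °C.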

[18] = target: Bile acid receptor (Homo sapiens) (UniProt Q96RI1); assay: qHTS assay to identify small molecule agonists of the farnesoid-X-receptor (FXR) signaling pathway (AID 743220; active = well fitted activation curve with a large enough effect in the signal ratio in the repeat runs, not every such curve was filed as active; the % refers to the signal ratio)
Procedure, shortened: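 FXR-UAS-bla HEK 293T cells carrying a UAS-driven beta-lactamase reporter were plated for 5 h at 37C/5% CO2, then exposed to DMSO-dissolved Tox21 10K compounds for 16 h at 37C. A LiveBLAzer B/G FRET substrate was loaded for 2 h at room temperature before fluorescence reading.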

[19] = target: Peroxisome proliferator-activated receptor delta (Homo sapiens) (UniProt Q03181); assay: qHTS assay to identify small molecule antagonists of the peroxisome proliferator-activated receptor delta (PPARd) signaling pathway (AID 743215; active = well fitted inhibition curve with a large enough effect in the signal ratio in the repeat runs, not every such curve was filed as active; the % refers to the signal ratio;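 also: cells stimulated with agonist L165041 at 300 nM final during compound exposure; series mostly up to about 62 µM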)
Procedure, shortened: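 HEK293H GeneBLAzer PPARd UAS-bla reporter cells; cpd + L165041 300 nM final, 17 h 37 C; LiveBLAzer B/G FRET substrate 2 h RT; fluorescence intensity read-out. Antagonist mode.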

[20] = qHTS assay to identify small molecule agonists of the endoplasmic reticulum stress response signaling pathway - cell viability counter screen (AID 1159517; calls by dose curve)
Procedure, shortened: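 Cpd-treated ESRE-bla HeLa (5 hr, 37 C) → LiveBLAzer 2 hr RT → CellTiter-Glo 30 min RT → luminescence.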

Measured: Potency

FC(F)(F)/C(=N\OCC1OCCO1)c1ccc(Cl)cc1
not listed: [15] | [16] | [17] | [18] | [19] | [20]
inactive: all other assays above

O=C(CN1CCN(Cc2ccc3c(c2)OCO3)CC1)N1c2ccccc2Sc2ccccc21
not listed: [16] | [17] | [18] | [19] | [20]
inactive: all other assays above

NC(=O)NC(=O)Cc1ccccc1
not listed: [13] | [15] | [19] | [20]
inactive: all other assays above

COc1cc2c(Nc3ccc(Br)cc3F)ncnc2cc1OCC1CCN(C)CC1
not listed: [5] | [6] | [8] | [13] | [18] | [20]
inactive: all other assays above

C=COCCOCCOC=C
not listed: [6] | [13] | [15]
inactive: all other assays above

Nc1ccc(S(=O)(=O)Nc2ccccn2)cc1
not listed: [6] | [12]
inactive: all other assays above

CC(C)c1ccccc1O
not listed: [12] | [13] | [18]
inactive: all other assays above

C[C@H]1O[C@H](O[C@H]2[C@H](O)[C@@H](O)[C@@H](O[C@H]3[C@H](O)[C@@H](O)[C@H](O)O[C@@H]3CO)O[C@@H]2CO)[C@H](O)[C@@H](O)[C@@H]1N[C@H]1C=C(CO)[C@@H](O)[C@H](O)[C@H]1O
not listed: [12] | [17] | [18]
inactive: all other assays above

CCC1COC(=O)O1 (stereo not given)
not listed: [18] | [20]
inactive: all other assays above

CC(=O)OCCCc1ccccc1
not listed: [5] | [6] | [18] | [20]
inactive: all other assays above

CCCCC/C=C/CC(=O)OC
not listed: [12] | [16] | [17] | [18] | [19]
inactive: all other assays above

CC(C)SCc1ccco1
not listed: [4] | [5] | [6] | [17] | [18] | [20]
inactive: all other assays above

CC(=O)OC(C)c1ccccc1 (stereo not given)
not listed: [2] | [6] | [13] | [16] | [17] | [18] | [19]
inactive: all other assays above

NCCc1ccn[nH]1
not listed: [5] | [6] | [17] | [18] | [20]
inactive: all other assays above

COc1ccc(NS(=O)(=O)c2ccc(N)cc2)nn1
not listed: [3] | [18] | [19] | [20]
inactive: all other assays above

COC(/C=C(\C)CCC=C(C)C)OC
not listed: [12] | [13] | [18]
inactive: all other assays above

CN(C1CCCCC1)S(=O)(=O)c1ccccc1N
not listed: [20]
inactive: all other assays above

CC(C)CCC(=O)CCC(C)C
not listed: [13] | [16] | [17] | [18] | [19] | [20]
inactive: all other assays above
